According to the supplement of paper PMC11732987, “Enantioselective OTUD7B fragment discovery through chemoproteomics screening and high-throughput optimisation” (Communications Chemistry, 2025):

How the values were obtained:
Assay in all cases: log2 ratio of Biotin-Ahx-Ub-VS probe labelling (fragment/DMSO); higher = less target engagement (more negative = stronger competition), active = hit call of the paper (q ≤ 0.05, log2 ratio ≤ -1)
Details in all cases: compound concentration: 200 uM; treatment time: 3 h
[1] = target: T1, USP19 (UniProt O94966)
T1 sequence (whole entry): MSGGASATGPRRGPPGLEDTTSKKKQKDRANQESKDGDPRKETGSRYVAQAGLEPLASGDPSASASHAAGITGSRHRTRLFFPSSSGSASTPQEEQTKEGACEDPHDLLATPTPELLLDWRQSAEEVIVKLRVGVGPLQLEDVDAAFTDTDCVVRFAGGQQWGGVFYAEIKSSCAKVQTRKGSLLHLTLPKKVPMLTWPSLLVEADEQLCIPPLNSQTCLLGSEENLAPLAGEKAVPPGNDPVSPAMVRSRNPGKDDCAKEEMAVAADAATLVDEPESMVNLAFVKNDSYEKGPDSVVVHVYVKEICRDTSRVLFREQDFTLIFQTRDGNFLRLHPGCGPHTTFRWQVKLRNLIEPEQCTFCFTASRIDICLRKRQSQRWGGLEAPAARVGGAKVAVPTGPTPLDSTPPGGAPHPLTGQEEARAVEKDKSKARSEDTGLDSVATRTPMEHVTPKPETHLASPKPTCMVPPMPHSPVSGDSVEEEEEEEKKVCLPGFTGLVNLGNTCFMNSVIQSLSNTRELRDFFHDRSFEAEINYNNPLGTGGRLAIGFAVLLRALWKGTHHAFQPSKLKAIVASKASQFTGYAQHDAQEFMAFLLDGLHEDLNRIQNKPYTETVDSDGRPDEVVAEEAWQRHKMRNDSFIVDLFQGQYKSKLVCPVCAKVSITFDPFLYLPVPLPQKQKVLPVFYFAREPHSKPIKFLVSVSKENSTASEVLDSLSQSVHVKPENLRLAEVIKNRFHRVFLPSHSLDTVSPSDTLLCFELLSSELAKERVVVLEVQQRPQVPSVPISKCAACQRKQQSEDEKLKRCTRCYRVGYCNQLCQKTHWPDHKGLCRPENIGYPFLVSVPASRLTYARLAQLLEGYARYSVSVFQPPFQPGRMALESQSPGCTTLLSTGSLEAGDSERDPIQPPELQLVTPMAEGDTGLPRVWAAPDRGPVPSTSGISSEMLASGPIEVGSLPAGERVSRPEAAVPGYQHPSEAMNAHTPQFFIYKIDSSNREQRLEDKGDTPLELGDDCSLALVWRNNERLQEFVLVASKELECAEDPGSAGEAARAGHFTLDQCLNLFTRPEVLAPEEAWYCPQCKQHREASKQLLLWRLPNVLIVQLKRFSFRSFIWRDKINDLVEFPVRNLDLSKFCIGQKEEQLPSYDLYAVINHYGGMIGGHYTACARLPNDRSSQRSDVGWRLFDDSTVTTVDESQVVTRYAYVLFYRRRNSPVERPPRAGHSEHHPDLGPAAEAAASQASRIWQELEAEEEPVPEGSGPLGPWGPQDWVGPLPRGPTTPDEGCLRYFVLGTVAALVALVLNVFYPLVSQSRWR
Outline: (§1)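 Labelled DUBs from HEK293T lysate were NeutrAvidin-enriched, digested with LysC and trypsin, and run by diaPASEF LC-MS/MS. Before that, each 495 µg sample in Tris/CHAPS/IGEPAL buffer with protease inhibitors was treated in triplicate with fragment at 200 µM or vehicle for 3 h, then with Biotin-Ahx-Ub-VS at 0.5 µM final for 1 h. Values are average log2 ratios of fragment over vehicle by unpaired t-test, based on global-median-normalised Spectronaut label-free quantities from proteins with ≥2 unique peptides.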

[2] = target: T2, USP22 (UniProt Q9UPT9)
T2 sequence (whole entry): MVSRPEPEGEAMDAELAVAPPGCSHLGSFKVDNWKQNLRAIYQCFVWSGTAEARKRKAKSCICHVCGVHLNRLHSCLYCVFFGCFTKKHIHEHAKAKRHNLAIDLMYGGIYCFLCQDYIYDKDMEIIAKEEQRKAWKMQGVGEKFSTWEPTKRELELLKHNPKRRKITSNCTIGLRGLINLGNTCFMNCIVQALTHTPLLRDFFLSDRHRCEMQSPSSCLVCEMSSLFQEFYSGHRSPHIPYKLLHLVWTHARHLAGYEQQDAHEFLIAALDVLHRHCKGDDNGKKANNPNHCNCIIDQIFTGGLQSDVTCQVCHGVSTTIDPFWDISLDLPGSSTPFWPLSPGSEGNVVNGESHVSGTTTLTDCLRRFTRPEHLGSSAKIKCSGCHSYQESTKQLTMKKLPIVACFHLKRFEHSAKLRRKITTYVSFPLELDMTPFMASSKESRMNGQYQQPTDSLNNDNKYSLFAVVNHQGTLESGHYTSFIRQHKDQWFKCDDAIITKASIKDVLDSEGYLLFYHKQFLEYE
Outline: as §1

[3] = target: USP24 (UniProt Q9UPU5)
Sequence of USP24 (Q9UPU5 whole entry): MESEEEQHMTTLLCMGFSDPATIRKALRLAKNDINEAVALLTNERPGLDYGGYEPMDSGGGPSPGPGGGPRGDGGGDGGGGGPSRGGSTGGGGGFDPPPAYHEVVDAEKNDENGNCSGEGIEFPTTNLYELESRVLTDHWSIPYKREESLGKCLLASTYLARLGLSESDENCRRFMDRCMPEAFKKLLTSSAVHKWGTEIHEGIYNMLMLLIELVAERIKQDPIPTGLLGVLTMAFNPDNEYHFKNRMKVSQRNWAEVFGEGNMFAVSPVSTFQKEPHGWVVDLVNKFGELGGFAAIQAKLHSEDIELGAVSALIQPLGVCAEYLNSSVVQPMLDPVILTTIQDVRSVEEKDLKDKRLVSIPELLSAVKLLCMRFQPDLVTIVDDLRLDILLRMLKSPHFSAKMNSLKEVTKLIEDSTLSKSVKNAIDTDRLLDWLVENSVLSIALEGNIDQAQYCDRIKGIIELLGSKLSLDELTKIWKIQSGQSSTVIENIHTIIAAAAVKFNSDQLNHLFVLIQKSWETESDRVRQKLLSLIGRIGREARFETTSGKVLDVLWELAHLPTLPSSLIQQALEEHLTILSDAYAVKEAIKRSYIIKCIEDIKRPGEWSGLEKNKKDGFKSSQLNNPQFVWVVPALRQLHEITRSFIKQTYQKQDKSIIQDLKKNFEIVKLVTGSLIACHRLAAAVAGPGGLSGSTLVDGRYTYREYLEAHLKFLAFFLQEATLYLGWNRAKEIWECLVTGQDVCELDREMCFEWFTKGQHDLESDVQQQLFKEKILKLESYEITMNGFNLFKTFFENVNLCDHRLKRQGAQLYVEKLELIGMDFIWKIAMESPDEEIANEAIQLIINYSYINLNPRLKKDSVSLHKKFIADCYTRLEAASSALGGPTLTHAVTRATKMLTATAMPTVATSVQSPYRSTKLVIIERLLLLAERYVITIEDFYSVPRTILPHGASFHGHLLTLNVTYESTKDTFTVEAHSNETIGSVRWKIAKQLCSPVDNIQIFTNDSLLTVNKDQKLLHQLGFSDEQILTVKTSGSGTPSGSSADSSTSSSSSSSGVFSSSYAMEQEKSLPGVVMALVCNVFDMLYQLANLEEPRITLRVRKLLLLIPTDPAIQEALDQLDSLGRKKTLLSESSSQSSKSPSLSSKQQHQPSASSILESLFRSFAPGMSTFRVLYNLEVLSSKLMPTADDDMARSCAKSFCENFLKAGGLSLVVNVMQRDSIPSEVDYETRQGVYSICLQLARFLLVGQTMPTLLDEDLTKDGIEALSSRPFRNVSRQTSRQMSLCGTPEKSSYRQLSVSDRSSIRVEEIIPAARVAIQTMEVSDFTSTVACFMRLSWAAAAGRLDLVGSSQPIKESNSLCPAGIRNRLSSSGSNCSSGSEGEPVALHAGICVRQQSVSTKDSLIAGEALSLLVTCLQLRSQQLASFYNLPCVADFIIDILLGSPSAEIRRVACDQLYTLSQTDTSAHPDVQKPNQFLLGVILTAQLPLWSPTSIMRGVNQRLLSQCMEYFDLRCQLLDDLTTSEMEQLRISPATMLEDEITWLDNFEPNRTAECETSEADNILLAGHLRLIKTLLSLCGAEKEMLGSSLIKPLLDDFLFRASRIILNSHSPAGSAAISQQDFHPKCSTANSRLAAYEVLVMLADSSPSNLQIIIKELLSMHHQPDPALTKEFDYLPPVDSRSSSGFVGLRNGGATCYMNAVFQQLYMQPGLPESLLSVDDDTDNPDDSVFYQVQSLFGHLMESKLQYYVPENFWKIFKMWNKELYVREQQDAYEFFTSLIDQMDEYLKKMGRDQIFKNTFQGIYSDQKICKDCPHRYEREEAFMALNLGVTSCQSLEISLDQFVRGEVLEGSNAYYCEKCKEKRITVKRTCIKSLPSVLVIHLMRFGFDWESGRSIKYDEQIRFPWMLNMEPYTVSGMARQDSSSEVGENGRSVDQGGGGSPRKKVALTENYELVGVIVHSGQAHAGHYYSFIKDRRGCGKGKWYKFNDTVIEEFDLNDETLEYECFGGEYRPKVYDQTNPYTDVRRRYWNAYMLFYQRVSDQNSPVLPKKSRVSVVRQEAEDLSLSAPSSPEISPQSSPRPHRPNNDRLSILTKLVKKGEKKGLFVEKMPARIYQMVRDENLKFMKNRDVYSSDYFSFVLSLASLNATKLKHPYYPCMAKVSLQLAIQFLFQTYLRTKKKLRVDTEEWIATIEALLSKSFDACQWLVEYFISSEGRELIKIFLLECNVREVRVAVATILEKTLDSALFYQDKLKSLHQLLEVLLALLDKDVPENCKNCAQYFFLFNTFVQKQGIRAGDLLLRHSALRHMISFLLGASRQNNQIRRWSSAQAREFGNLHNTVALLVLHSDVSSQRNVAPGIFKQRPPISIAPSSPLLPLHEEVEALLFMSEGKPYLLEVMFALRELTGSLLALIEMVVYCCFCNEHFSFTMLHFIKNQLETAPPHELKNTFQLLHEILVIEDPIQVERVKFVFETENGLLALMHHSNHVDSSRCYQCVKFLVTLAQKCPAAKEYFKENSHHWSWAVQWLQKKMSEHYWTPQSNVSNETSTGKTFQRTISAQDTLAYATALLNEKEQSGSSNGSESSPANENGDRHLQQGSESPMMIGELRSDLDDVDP
Outline: as §1

[4] = target: T3, USP25 (UniProt Q9UHP3)
T3 sequence (whole entry): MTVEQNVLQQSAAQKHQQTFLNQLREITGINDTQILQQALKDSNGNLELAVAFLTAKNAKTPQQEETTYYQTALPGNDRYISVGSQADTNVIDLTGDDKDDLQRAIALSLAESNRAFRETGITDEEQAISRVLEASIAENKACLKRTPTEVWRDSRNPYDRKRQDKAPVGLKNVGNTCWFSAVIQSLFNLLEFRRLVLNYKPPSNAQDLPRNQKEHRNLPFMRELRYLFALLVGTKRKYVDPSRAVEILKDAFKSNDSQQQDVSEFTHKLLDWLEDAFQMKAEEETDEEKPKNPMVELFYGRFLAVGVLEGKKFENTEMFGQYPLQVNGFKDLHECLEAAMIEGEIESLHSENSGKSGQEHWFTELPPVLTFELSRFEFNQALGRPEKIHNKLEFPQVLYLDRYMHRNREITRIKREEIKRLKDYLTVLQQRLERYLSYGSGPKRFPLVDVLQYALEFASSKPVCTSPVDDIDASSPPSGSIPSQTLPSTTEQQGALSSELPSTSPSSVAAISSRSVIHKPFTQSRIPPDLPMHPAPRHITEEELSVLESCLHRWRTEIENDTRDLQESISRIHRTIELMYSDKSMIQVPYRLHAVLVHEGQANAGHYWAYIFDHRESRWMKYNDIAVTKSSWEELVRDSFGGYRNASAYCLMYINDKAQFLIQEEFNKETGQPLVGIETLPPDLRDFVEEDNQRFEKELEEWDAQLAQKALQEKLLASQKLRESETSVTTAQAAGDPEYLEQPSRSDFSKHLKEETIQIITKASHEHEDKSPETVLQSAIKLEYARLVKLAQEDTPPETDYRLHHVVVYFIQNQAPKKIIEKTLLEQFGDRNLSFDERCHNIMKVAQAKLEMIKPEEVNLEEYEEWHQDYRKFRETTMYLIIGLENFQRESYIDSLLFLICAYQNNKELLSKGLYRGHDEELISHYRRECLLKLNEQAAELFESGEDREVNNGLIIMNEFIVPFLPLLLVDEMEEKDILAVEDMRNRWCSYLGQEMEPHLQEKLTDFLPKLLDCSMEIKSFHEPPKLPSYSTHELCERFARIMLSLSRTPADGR
Outline: as §1

[5] = target: T4, USP28 (UniProt Q96RU2)
T4 sequence (whole entry): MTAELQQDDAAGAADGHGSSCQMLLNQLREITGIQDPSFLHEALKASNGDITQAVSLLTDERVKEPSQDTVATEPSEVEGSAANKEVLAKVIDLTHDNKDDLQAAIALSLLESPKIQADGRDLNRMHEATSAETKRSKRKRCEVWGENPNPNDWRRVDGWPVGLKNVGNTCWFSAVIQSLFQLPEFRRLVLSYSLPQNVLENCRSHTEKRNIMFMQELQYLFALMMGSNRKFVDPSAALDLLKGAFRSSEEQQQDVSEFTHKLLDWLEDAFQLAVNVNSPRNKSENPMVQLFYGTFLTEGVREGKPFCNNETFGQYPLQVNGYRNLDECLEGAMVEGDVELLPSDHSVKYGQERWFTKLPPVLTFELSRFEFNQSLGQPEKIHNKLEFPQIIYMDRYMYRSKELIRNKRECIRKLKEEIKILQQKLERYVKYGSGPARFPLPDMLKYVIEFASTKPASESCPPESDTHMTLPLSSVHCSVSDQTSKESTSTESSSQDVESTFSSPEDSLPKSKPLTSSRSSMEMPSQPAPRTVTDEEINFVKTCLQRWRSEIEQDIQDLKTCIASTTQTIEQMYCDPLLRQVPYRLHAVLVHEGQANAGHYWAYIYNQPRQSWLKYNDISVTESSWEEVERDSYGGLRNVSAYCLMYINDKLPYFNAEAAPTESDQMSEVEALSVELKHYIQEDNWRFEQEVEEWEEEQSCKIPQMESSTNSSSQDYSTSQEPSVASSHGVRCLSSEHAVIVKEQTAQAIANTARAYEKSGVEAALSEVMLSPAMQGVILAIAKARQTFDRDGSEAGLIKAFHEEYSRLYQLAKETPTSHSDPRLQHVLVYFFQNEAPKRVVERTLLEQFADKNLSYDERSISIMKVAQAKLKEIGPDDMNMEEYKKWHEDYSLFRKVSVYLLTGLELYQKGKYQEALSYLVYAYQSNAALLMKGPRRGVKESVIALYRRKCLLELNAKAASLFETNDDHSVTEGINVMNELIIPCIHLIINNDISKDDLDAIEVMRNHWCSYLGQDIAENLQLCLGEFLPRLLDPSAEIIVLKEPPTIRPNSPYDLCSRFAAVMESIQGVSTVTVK
Outline: as §1

Measured: log2 ratio of Biotin-Ahx-Ub-VS probe labelling

O=C(CCl)NC1CCC(C(F)(F)F)CC1 (stereo not given)
inactive: [1] -0.155 | [2] 0.067 | [3] -0.771 | [4] -0.322 | [5] -0.705
